These results are taken from PubChem BioAssay AID779 (Sanford-Burnham Center for Chemical Genomics, 2007).

Unmarked numbers belong to inactive results. No rule for the calls is given here. Some results are limits rather than exact numbers.

By IC50 is commonly meant the concentration that gives 50% inhibition.

This test is described as follows: placental alkaline phosphatase inhibitors, dose response, counter-screen, biochemical, colorimetric (AID 779). To be noted: PLAP counter-screen, colorimetric OD read-out. (In general: Counterscreens check selectivity or assay interference.)
On to `Cc1ccc(-n2c(C)nc3oc4ccccc4c(=O)c3c2=O)cc1`, for which the IC50 is > 50 µM.
In the case of `CCCCN1C(=O)/C(=C/C=C2\N(C)c3ccccc3C2(C)C)SC1=S`, the IC50 is > 50 µM.
Consider `COc1ccccc1N1CSC2=C(C#N)C(c3ccc(SC)cc3)CC(=O)N2C1` (stereo unspecified), for which the IC50 is > 50 µM.
With `CCC(C)N1C(=O)/C(=C/c2c(NCCCOC(C)C)nc3c(C)cccn3c2=O)SC1=S` (stereo unspecified) the figure was > 50 µM; with `COc1ccc(N2Cc3cccc(C(=O)O)c3C2=O)cc1`, > 50 µM; with `Cn1cc([N+](=O)[O-])c(C(=O)Nc2ccc3c(c2)OCCO3)n1`, > 50 µM.
The value for `CCN(CCCNC(=O)CN(C)S(=O)(=O)c1cccc2nsnc12)c1cccc(C)c1` was > 50 µM; that for `CCOC(=O)c1cc(-c2ccc(/C=C3/C(=O)NC(=O)C(C#N)=C3C)o2)ccc1Cl` was > 50 µM.
With `CCCCN(CCCC)C1=Nc2ccccc2N/C1=C(/C#N)C(=O)OCC` the figure was > 50 µM.
Consider `O=C(O)c1ccccc1C(=O)NNc1ccc(F)cc1`, for which the IC50 is > 50 µM.
The value for `FC(F)(F)c1nnc2c(Sc3ccccn3)nc3ccccc3n12` was > 50 µM; that for `COc1ccc(Cc2nnc(NC(=O)Cc3cccs3)s2)cc1` was > 50 µM; that for `CCOC(=O)c1c(C)oc2c1c(C(c1cccnc1)N1CCOCC1)c(O)c1ccccc12` (stereo unspecified) was > 50 µM.
With `N#Cc1sc2nc(-c3cccs3)cc(-c3ccccc3)c2c1N` the figure was > 50 µM; with `Cc1c(NC(=S)N/N=C/c2cccc(O)c2)c(=O)n(-c2ccccc2)n1C`, > 50 µM.
With `CCOC(=O)C(C(=O)OCC)c1cc(Br)c2noc3c2c1C(=O)c1ccccc1-3` the figure was > 50 µM.
For the compound `COc1ccc(-n2c(NC(=O)c3ccc(Br)o3)c(C#N)c3nc4ccccc4nc32)cc1`, the IC50 is > 50 µM.
The value for `CCCOc1ccc(-c2nn(-c3ccccc3)cc2/C=C2\SC(=S)N(C3CCS(=O)(=O)C3)C2=O)cc1` (stereo unspecified) was > 50 µM; that for `CCOC(=O)c1c(NC(=S)Nc2ccccc2)sc2c1CCN(CCc1ccccc1)C2` was > 50 µM; that for `Cc1ccc(C)c(N(CC(=O)N/N=C/c2ccc(-c3ccc([N+](=O)[O-])cc3)o2)S(=O)(=O)c2ccccc2)c1` was > 50 µM.
The value for `COc1ccc(C(c2nnnn2Cc2cccs2)N2CCN(c3ccccc3F)CC2)cc1` (stereo unspecified) was > 50 µM; that for `COc1ccc(OC)c(NC(=O)CSc2nc3ccccc3cc2Cc2ccccc2)c1` was > 50 µM; that for `O=C(NCCc1ccccc1)c1ccc2nc(-c3ccco3)c(-c3ccco3)nc2c1` was > 50 µM.
With `O=C(Nc1cccc2ccccc12)/C(=C/c1ccc([N+](=O)[O-])cc1)NC(=O)c1ccccc1` the figure was > 50 µM; with `Clc1ccccc1CSc1nnc(-c2ccco2)c(-c2ccco2)n1`, > 50 µM.
For the compound `Nc1ccc(Br)c2c1C(=O)c1ccccc1C2=O`, the IC50 is > 50 µM.
As to `Cc1cccc2cc(/C=C3\N=C(c4ccccc4)OC3=O)c(N3CCOCC3)nc12`, the IC50 is > 50 µM.
With `C=CCn1c(=O)/c(=C/c2cc(OC)c(OC)c(OC)c2)s/c1=C(/C#N)c1nc2ccccc2n1C` the figure was > 50 µM; with `Cc1ccc(C)c(OCc2nnc(N)s2)c1`, > 50 µM; with `Cc1ccc(S(=O)(=O)/C(C#N)=C/c2c(N3CCOCC3)nc3ccccn3c2=O)cc1`, > 50 µM.
The value for `CC(C(=O)O)N1C(=O)/C(=C/C=C/c2ccco2)SC1=S` (stereo unspecified) was > 50 µM.
